# In PubChem BioAssay AID1159580 (chemical genetic matrix, 2015):
# Screen size: about 5,500 compounds; about 2,000 (36%) were called active. Roughly 18% stayed inconclusive and do not appear here. The list shows a part of the results. Values without a mark were called inactive. No stated cut-off is given here; in the data, active means normalized growth mostly below about 0.91 (no sharp cut-off); inconclusive means no clear call, values can overlap the other calls; inactive means mostly above about 0.92.
# Assay: chemical genetic growth profiling, strain panel (AID 1159580);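 further: tested at 20 µM; growth read once vehicle control cultures reached saturation at 30 °C; 1 = growth at the plate median or of vehicle wells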
# Settings: S. cerevisiae deletion strains, growth OD
structure (smiles),measurement,setting,value
Cc1cc(Br)c(OCC(=O)NN)c2c1CCC2,normalized growth,"locus YAL013W, strain DEP1, stronger effect = lower value",1
same,normalized growth,"locus YBR229C, strain ROT2, stronger effect = lower value",1
same,normalized growth,"locus YCL061C, strain MRC1, stronger effect = lower value",1.01
same,normalized growth,"locus YDL101C, strain DUN1, stronger effect = lower value",0.995
same,normalized growth,"locus YDL134C, strain PPH21, stronger effect = lower value",1
same,normalized growth,"locus YDR150W, strain NUM1, stronger effect = lower value",1.05
same,normalized growth,"locus YEL061C, strain CIN8, stronger effect = lower value",0.985
same,normalized growth,"locus YGR078C, strain PAC10, stronger effect = lower value",0.999
same,normalized growth,"locus YHR030C, strain SLT2, stronger effect = lower value",0.856
same,normalized growth,"locus YHR087W, strain rtc3, stronger effect = lower value",0.993
same,normalized growth,"locus YJR043C, strain POL32, stronger effect = lower value",0.998
same,normalized growth,"locus YJR075W, strain HOC1, stronger effect = lower value",0.989
same,normalized growth,"locus YKL190W, strain CNB1, stronger effect = lower value",0.989
same,normalized growth,"locus YLR039C, strain RIC1, stronger effect = lower value",0.608 (active)
same,normalized growth,"locus YLR058C, strain SHM2 (second series), stronger effect = lower value",0.999
same,normalized growth,"locus YLR085C, strain ARP6, stronger effect = lower value",0.947
same,normalized growth,"locus YLR262C, strain YPT6, stronger effect = lower value",0.584 (active)
same,normalized growth,"locus YML094W, strain GIM5, stronger effect = lower value",0.975
same,normalized growth,"locus YMR219W, strain ESC1, stronger effect = lower value",1
same,normalized growth,"locus YMR263W, strain SAP30, stronger effect = lower value",0.961
same,normalized growth,"locus YNL153C, strain GIM3, stronger effect = lower value",1.02
same,normalized growth,"locus YNL298W, strain CLA4 (second series), stronger effect = lower value",0.979
same,normalized growth,"locus YNL322C, strain KRE1, stronger effect = lower value",0.994
same,normalized growth,"locus YNR030W, strain Alg12, stronger effect = lower value",0.997
same,normalized growth,"locus YPL055C, strain LGE1, stronger effect = lower value",0.915
same,normalized growth,"locus YPL241C, strain CIN2, stronger effect = lower value",1.02
same,normalized growth,"locus YPR135W, strain CTF4, stronger effect = lower value",0.906
